Measured values reported in the supplement of paper PMC8728848.
Only a selection was taken, and the strongest signals are over-represented in it overall.

Legend:
Experiment in all cases: glycan array binding signal (z-score within array); higher = stronger binding
Conditions in all cases: glycan notation: IUPAC condensed, linker removed
[1] = biological target: Fuc(a1-2)Gal(b1-3)GlcNAc6S
Summary of the method: (§1)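 Arrays were curated from the Consortium for Functional Glycomics database, 3228 in total, and kept only where the protein sequence was available. Binding is expressed as a within-array Z-score. This score was averaged across arrays of the same protein sequence at different concentrations or buffers and across linkers, and negative values can be read as non-binding.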

[2] = biological target: Fuc(a1-2)Gal(b1-3)[Fuc(a1-4)]GlcNAc(b1-2)Man(a1-3)[Fuc(a1-2)Gal(b1-3)[Fuc(a1-4)]GlcNAc(b1-2)Man(a1-6)]Man(b1-4)GlcNAc(b1-4)[Fuc(a1-6)]GlcNAc(b1-4)[Fuc(a1-6)]GlcNAc
Summary of the method: as §1

[3] = biological target: Fuc(a1-2)Gal(b1-4)GlcNAc(b1-2)Man(a1-3)[Fuc(a1-2)Gal(b1-4)GlcNAc(b1-2)Man(a1-6)]Man(b1-4)GlcNAc(b1-4)GlcNAc
Summary of the method: as §1

[4] = biological target: Fuc(a1-2)Gal(b1-4)GlcNAc(b1-2)[Fuc(a1-2)Gal(b1-4)GlcNAc(b1-4)]Man(a1-3)[Fuc(a1-2)Gal(b1-4)GlcNAc(b1-2)Man(a1-6)]Man(b1-4)GlcNAc(b1-4)GlcNAc
Summary of the method: as §1

[5] = biological target: Fuc(a1-2)Gal(b1-4)GlcNAc(b1-3)Gal(b1-4)GlcNAc(b1-2)Man(a1-3)[Fuc(a1-2)Gal(b1-4)GlcNAc(b1-3)Gal(b1-4)GlcNAc(b1-2)Man(a1-6)]Man(b1-4)GlcNAc(b1-4)GlcNAc
Summary of the method: as §1

[6] = biological target: Fuc(a1-2)Gal(b1-4)[Fuc(a1-3)]GlcNAc
Summary of the method: as §1

[7] = biological target: Fuc(a1-2)Gal(b1-4)[Fuc(a1-3)]GlcNAc(b1-2)[Fuc(a1-2)Gal(b1-4)[Fuc(a1-3)]GlcNAc(b1-4)]Man(a1-3)[Fuc(a1-2)Gal(b1-4)[Fuc(a1-3)]GlcNAc(b1-2)Man(a1-6)]Man(b1-4)GlcNAc(b1-4)GlcNAc
Summary of the method: as §1

[8] = biological target: Fuc(a1-2)Gal6S(b1-3)GlcNAc6S
Summary of the method: as §1

[9] = biological target: Fuc(a1-2)[Gal(a1-3)]Gal(b1-3)GlcNAc(b1-2)Man(a1-3)[Fuc(a1-2)[Gal(a1-3)]Gal(b1-3)GlcNAc(b1-2)Man(a1-6)]Man(b1-4)GlcNAc(b1-4)[Fuc(a1-6)]GlcNAc
Summary of the method: as §1

[10] = biological target: Fuc(a1-2)[Gal(a1-3)]Gal(b1-4)[Fuc(a1-3)]GlcNAc
Summary of the method: as §1

[11] = biological target: Fuc(a1-2)[GalNAc(a1-3)]Gal(b1-3)GlcNAc(b1-2)Man(a1-3)[Fuc(a1-2)[GalNAc(a1-3)]Gal(b1-3)GlcNAc(b1-2)Man(a1-6)]Man(b1-4)GlcNAc(b1-4)[Fuc(a1-6)]GlcNAc
Summary of the method: as §1

[12] = biological target: Fuc(a1-2)[GalNAc(a1-4)]Gal(b1-4)GlcNAc
Summary of the method: as §1

[13] = biological target: Fuc(a1-2)[GalNAc(b1-3)]Gal
Summary of the method: as §1

[14] = biological target: Fuc(a1-3)[Gal(b1-4)]GlcNAc(b1-2)Man
Summary of the method: as §1

[15] = biological target: Gal(a1-3)Gal(b1-3)GlcNAc(b1-2)Man
Summary of the method: as §1

[16] = biological target: Gal(a1-3)Gal(b1-4)[Fuc(a1-3)]GlcNAc
Summary of the method: as §1

[17] = biological target: Gal(a1-3)[Gal(a1-4)]Gal(b1-4)GlcNAc
Summary of the method: as §1

[18] = biological target: Gal(b1-3)GlcNAc
Summary of the method: as §1

[19] = biological target: Gal(b1-3)GlcNAc(b1-2)Man
Summary of the method: as §1

[20] = biological target: Gal(b1-3)GlcNAc(b1-2)Man(a1-3)[GlcNAc(b1-4)][Gal(b1-3)GlcNAc(b1-2)Man(a1-6)]Man(b1-4)GlcNAc(b1-4)GlcNAc
Summary of the method: as §1

[21] = biological target: Gal(b1-3)GlcNAc(b1-3)Gal(b1-4)GlcNAc(b1-2)Man(a1-3)[Gal(b1-3)GlcNAc(b1-3)Gal(b1-4)GlcNAc(b1-2)Man(a1-6)]Man(b1-4)GlcNAc(b1-4)GlcNAc
Summary of the method: as §1

[22] = biological target: Gal(b1-3)GlcNAc(b1-3)Gal(b1-4)GlcNAc(b1-2)[Gal(b1-3)GlcNAc(b1-3)Gal(b1-4)GlcNAc(b1-6)]Man(a1-6)[Gal(b1-3)GlcNAc(b1-3)Gal(b1-4)GlcNAc(b1-2)Man(a1-3)]Man(b1-4)GlcNAc(b1-4)[Fuc(a1-6)]GlcNAc
Summary of the method: as §1

[23] = biological target: Gal(b1-3)GlcNAc(b1-3)Gal(b1-4)GlcNAc(b1-3)Gal(b1-4)GlcNAc(b1-2)[Gal(b1-3)GlcNAc(b1-3)Gal(b1-4)GlcNAc(b1-3)Gal(b1-4)GlcNAc(b1-6)]Man(a1-6)[Gal(b1-3)GlcNAc(b1-3)Gal(b1-4)GlcNAc(b1-3)Gal(b1-4)GlcNAc(b1-2)Man(a1-3)]Man(b1-4)GlcNAc(b1-4)[Fuc(a1-6)]GlcNAc
Summary of the method: as §1

[24] = biological target: Gal(b1-3)[Fuc(a1-4)]GlcNAc(b1-6)GalNAc
Summary of the method: as §1

[25] = biological target: Gal(b1-4)GlcNAc(b1-2)Man(a1-6)[GlcNAc(b1-2)Man(a1-3)]Man(b1-4)GlcNAc(b1-4)GlcNAc
Summary of the method: as §1

[26] = biological target: Gal(b1-4)GlcNAc(b1-3)Gal(b1-4)GlcNAc(b1-3)Gal(b1-4)GlcNAc(b1-3)Gal(b1-4)GlcNAc(b1-3)Gal(b1-4)GlcNAc(b1-2)Man(a1-3)[Gal(b1-4)GlcNAc(b1-3)Gal(b1-4)GlcNAc(b1-3)Gal(b1-4)GlcNAc(b1-3)Gal(b1-4)GlcNAc(b1-3)Gal(b1-4)GlcNAc(b1-2)Man(a1-6)]Man(b1-4)GlcNAc(b1-4)[Fuc(a1-6)]GlcNAc
Summary of the method: as §1

[27] = biological target: Gal3S(b1-4)[Fuc(a1-3)]Glc6S
Summary of the method: as §1

[28] = biological target: Gal6P(b1-4)GlcNAc
Summary of the method: as §1

B1: Blon2468mut (Bifidobacterium longum) (protein)
chain: MTFIKQMMPRYVASMTAGIVAAAMAATCAFAPVANADAVSPTQETIQSTGRHFMVYYRAWRDVTMKGVNTDLPDDNWISMYDIPYGVDVVNIFSYVPSGQEEQAQPFYDKLKSDYAPYLHSRGIKLVRGIDYTGVAVNGFRTFMKEQNKTESEATEADYDAYAKQVIDKYMISVGLDGLDIDMQAHPNDADVKISDNVIRALSKHIGPKSAKPDTTMFLYDTNGSYLNPFKNVAECFDYVAYQQYGSSSDRTARAAADYQPYIGNEFVPGLTFPEEGDMNNRWYDATEPYEESHFYQVASYVREHNLGGMFVYALDRDGRNYDEDLRRIVPSNLLWTKTAIAESEGMALDTAKTAANHYLDRMSLRQVIDDNAASADKARDMVGKAANLYETNKAVLGGDYGEGFSNTYDPTLEAGLLGIDISVLQQQIDKSSEIIGADTAESDAKTALRMARDAAIDGLTGKIYTADQVSAWSQALKAALDATVPVPTPDSTDQNGNRDKVTNHKVQGQPKQLSATGISTDIIVAVGVTLAIAGVALSLSRKLS
[1]
  glycan array binding signal (z-score): -0.052
[2]
  glycan array binding signal (z-score): -0.074
[3]
  glycan array binding signal (z-score): -0.068
[4]
  glycan array binding signal (z-score): -0.045
[5]
  glycan array binding signal (z-score): 0.003
[6]
  glycan array binding signal (z-score): -0.065
[7]
  glycan array binding signal (z-score): -0.036
[8]
  glycan array binding signal (z-score): 0.078
[9]
  glycan array binding signal (z-score): -0.055
[10]
  glycan array binding signal (z-score): -0.049
[11]
  glycan array binding signal (z-score): -0.036
[12]
  glycan array binding signal (z-score): -0.021
[13]
  glycan array binding signal (z-score): -0.061
[14]
  glycan array binding signal (z-score): -0.022
[15]
  glycan array binding signal (z-score): -0.087
[16]
  glycan array binding signal (z-score): -0.083
[17]
  glycan array binding signal (z-score): 0.009
[18]
  glycan array binding signal (z-score): -0.068
[19]
  glycan array binding signal (z-score): -0.078
[20]
  glycan array binding signal (z-score): -0.042
[21]
  glycan array binding signal (z-score): -0.09
[22]
  glycan array binding signal (z-score): 0.03
[23]
  glycan array binding signal (z-score): 0.124
[24]
  glycan array binding signal (z-score): -0.056
[25]
  glycan array binding signal (z-score): -0.055
[26]
  glycan array binding signal (z-score): -0.046
[27]
  glycan array binding signal (z-score): 0.006
[28]
  glycan array binding signal (z-score): -0.066
